According to PubChem BioAssay (Tox21):
A number with no mark means an inactive call. Active and inactive are the calls of the source. Calls come from the whole dose curve.

What follows are molecules tested against Acetylcholinesterase (Homo sapiens) (UniProt P22303) (assay: Acetylcholinesterase (AChE) small molecule antagonists: enzyme-based qHTS assay (AID 1347397; note: nearly all actives have a fitted effect of over 55% in size)). Details: Potency: AChE enzyme activity inhibition; outcome: AChE enzyme activity inhibition; series mostly up to 115 µM; activity change, negative = inhibition: at the top concentration.
Sequence of Acetylcholinesterase (Homo sapiens) (P22303 whole entry, looked up): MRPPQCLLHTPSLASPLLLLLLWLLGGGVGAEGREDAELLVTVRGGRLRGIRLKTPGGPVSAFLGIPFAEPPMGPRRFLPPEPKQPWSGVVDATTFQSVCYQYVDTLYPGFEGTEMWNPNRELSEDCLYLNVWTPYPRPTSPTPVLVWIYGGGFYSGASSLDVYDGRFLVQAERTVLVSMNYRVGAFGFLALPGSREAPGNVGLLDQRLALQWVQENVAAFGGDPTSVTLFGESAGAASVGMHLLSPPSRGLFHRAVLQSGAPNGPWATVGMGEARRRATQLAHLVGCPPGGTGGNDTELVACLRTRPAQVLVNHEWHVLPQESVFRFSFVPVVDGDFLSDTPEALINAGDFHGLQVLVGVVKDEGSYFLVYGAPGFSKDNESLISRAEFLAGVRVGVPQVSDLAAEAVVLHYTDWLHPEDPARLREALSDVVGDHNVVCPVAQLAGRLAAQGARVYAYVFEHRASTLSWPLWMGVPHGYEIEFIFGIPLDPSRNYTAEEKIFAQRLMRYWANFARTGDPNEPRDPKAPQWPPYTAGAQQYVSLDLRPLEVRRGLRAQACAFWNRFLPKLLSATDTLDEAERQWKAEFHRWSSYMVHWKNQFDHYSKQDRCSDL
From the text: National Center for Advancing Translational Sciences [NCATS]
Division of Preclinical Innovation [DPI]
U.S. Environmental Protection Agency [EPA]
National Institutes of Environmental Health Sciences [NIEHS]
National Toxicology Program [NTP]
U.S. Food and Drug Administration [FDA]
Acetylcholinesterase (AChE) is the primary cholinesterase in the body that hydrolyzes a key neurotransmitter, acetylcholine. Inhibition of AChE activity can lead to neurotoxicity. The known inhibitors include organophosphorous pesticides (OP), chemical warfare agents, drugs, and various phytochemicals.
An enzyme-based assay with the recombinant human AChE and Amplite Colormetric acetylcholinesterase assay kit (AAT Bioquest, Sunnyvale, CA) was used to evaluate the chemicals in the Tox21 10K library that inhibit AChE activity. The assay uses 5, 5-dithiobis-(2-nitrobenzoic acid) (DTNB) to quantify the thiocholine produced from the hydrolysis of acetylthiocholine by AChE.
Tox21 Assay Protocol Summary:
For the enzyme-based AChE assay, recombinant human AChE (50 mU/mL) in 4 uL/well was dispensed into black, clear-bottom 1536-well plates using a Multidrop Combi dispenser (Thermo Scientific, MA). Then, 23 nL of compound or DMSO (vehicle control) was transferred into the assay plates by a Pintool Station (Wako Automation, CA). The plates were incubated for 30 min at room temperature, followed by the addition of 4 uL of colorimetric detection cocktail solution (DTNB, acetylthiocholine) into each well using a Flying Reagent Dispenser (Beckman Coulter, CA) and then 10 min incubation at room temperature.
% is set by controls: 0 for no effect and ±100 for the full control effect; potency is the fitted concentration of half-maximal effect.

Question: How did the “activity change, negative = inhibition” value turn out when `Cc1cc2cc3c(C)cc(=O)oc3c(C)c2o1` was run?
Answer: -0.277% [at 53 µM]

Question: For `O=S(=O)(O)c1ccc(O)c2ncccc12`, which “activity change, negative = inhibition” value is on record?
Answer: 5.77%

Question: `COc1ccc(C(=O)c2ccc(C)cc2)c(O)c1` was tested. Which “activity change, negative = inhibition” value did it give?
Answer: 0.409%

Question: How did the “activity change, negative = inhibition” value turn out when `[Cl][Sc]([Cl])[Cl]` was run?
Answer: 1.9%

Question: Which Potency does the source give for `Nc1ccc(O)c(N)c1` here?
Answer: inactive

Question: For `CC(=O)OC1CCCCC1`, which “activity change, negative = inhibition” value is on record?
Answer: 1.63%

Question: Which Potency does the source give for `CC(C)c1ccc(S(=O)(=O)O)cc1` here?
Answer: inactive

Question: Which Potency does the source give for `CCOC(=O)COc1ccc2c(C)c(CCN(CC)CC)c(=O)oc2c1Cl` here?
Answer: 15.5 µM (active)

Question: With `CC(CCc1ccc(O)cc1)NCCc1ccc(O)c(O)c1` (stereo not given) as the molecule, how does the “activity change, negative = inhibition” value read?
Answer: -0.554% [at 53 µM]

Question: For `O=C(O)CNCC(=O)O`, which activity change, negative = inhibition is on record?
Answer: -0.541% [at 10.5 µM]

Question: How did the Potency turn out when `O=C1C(I)=CC(=C(c2cc(I)c(O)c(I)c2)c2ccccc2C(=O)O)C=C1I` was run?
Answer: 34.7 µM (active)

Question: Which Potency does the source give for `CCC(C)OC(=O)c1ccc(O)cc1` (stereo not given) here?
Answer: inactive

Question: Which “activity change, negative = inhibition” value does the source give for `SCCOCCOCCS` here?
Answer: -1.13%

Question: How did the “activity change, negative = inhibition” value turn out when `C=CCCC(=O)/C=C/C1C(C)=CCCC1(C)C` (stereo not given) was run?
Answer: 2.41%

Question: With `Nc1nc2c(ncn2COC(CO)CO)c(=O)[nH]1` as the molecule, how does the “activity change, negative = inhibition” value read?
Answer: 0.128% [at 53 µM]

Question: How did the “activity change, negative = inhibition” value turn out when `CCc1cccc(CC)c1` was run?
Answer: -0.0816%

Question: Which “activity change, negative = inhibition” value does the source give for `CC1(C)CC(=O)CC(C)(C)N1` here?
Answer: 1.03%

Question: How did the “activity change, negative = inhibition” value turn out when `C1CSCCS1` was run?
Answer: 0.545%

Question: For `O=C(O)CONC(=O)c1ccccc1`, which “activity change, negative = inhibition” value is on record?
Answer: 3.06%

Question: `COC(OC)OC` was tested. Which “activity change, negative = inhibition” value did it give?
Answer: 0.0144%

Question: Which Potency does the source give for `O=S(=O)(O)c1cc(S(=O)(=O)O)c2c(N=Nc3ccccc3)c(O)ccc2c1` here?
Answer: inactive

Question: Which “activity change, negative = inhibition” value does the source give for `CC(=O)Nc1ccc(OCC(O)CNC(C)C)cc1` (stereo not given) here?
Answer: -0.277% [at 53 µM]

Question: Which activity change, negative = inhibition does the source give for `NC[C@H]1O[C@H](O[C@H]2[C@H](O[C@@H]3O[C@H](CO)[C@@H](O)[C@H]3O)C(O)[C@H](N)C[C@@H]2N)[C@H](N)[C@@H](O)[C@@H]1O` (stereo not given in full) here?
Answer: 0.757% [at 10.5 µM]

Question: Which “activity change, negative = inhibition” value does the source give for `Brc1cc(Br)cc(Br)c1` here?
Answer: 0.273%

Question: `O=C(NOCC1CC1)c1ccc(F)c(F)c1Nc1ccc(I)cc1Cl` was tested. Which “activity change, negative = inhibition” value did it give?
Answer: -0.945% [at 53 µM]

Question: For `CCC1COC(=O)O1` (stereo not given), which “activity change, negative = inhibition” value is on record?
Answer: 1.17%

Question: `CC1COC(=O)O1` (stereo not given) was tested. Which Potency did it give?
Answer: inactive

Question: `CCCCCC[C@@H](O)C/C=C\CCCCCCCC(=O)OCC(O)CO` (stereo not given in full) was tested. Which “activity change, negative = inhibition” value did it give?
Answer: -5.7%

Question: For `Cc1nnc(NS(=O)(=O)c2ccc(N)cc2)s1`, which Potency is on record?
Answer: inactive

Question: Which “activity change, negative = inhibition” value does the source give for `Cc1c(N)cccc1N` here?
Answer: 0%

Question: For `c1ccc(CCc2ccccc2)cc1`, which “activity change, negative = inhibition” value is on record?
Answer: -1.05%

Question: With `C[C@]12CCC(=O)C=C1CC[C@@H]1[C@@H]2[C@@H](O)C[C@@]2(C)[C@H]1CC[C@]2(O)C(=O)CO` as the molecule, how does the Potency read?
Answer: inactive

Question: How did the “activity change, negative = inhibition” value turn out when `CCCCOc1cc(C(=O)NCCN(CC)CC)c2ccccc2n1` was run?
Answer: 1.1% [at 53 µM]

Question: For `CCc1cccc(O)c1`, which Potency is on record?
Answer: inactive

Question: For `O=C(O)O`, which activity change, negative = inhibition is on record?
Answer: 0.136% [at 10.5 µM]

Question: How did the Potency turn out when `CCC(C)(C)C(=O)O[C@H]1C[C@@H](C)C=C2C=C[C@H](C)[C@H](CC[C@@H]3C[C@@H](O)CC(=O)O3)[C@H]21` was run?
Answer: inactive

Question: With `c1coc(CNc2ncnc3nc[nH]c23)c1` as the molecule, how does the “activity change, negative = inhibition” value read?
Answer: 2.96%

Question: How did the “activity change, negative = inhibition” value turn out when `CC(C)OC(C)C` was run?
Answer: 0.588%

Question: Which Potency does the source give for `CCCCCCCCCCCC(=O)OC` here?
Answer: inactive

Question: How did the Potency turn out when `CCN(CC)c1ccc(C(=O)c2ccccc2C(=O)O)c(O)c1` was run?
Answer: inactive
